# Measurements as given in PubChem BioAssay (NCI).
# The panel holds about 79,000 compounds, 15% with a hit somewhere; the sample as a whole holds those more often. Unmarked numbers belong to inactive results. Active and inactive are the calls of the source. No stated cut-off is given here; in the data, active means growth inhibition above about 70%; inactive means the rest.
# Assay: NCI Yeast Anticancer Drug Screen. Data for the rad18 strain (AID 177)
# Settings: S. cerevisiae rad18 mutant growth inhibition, stronger effect = higher value
# Method: Growth inhibition of yeast strains with defined genetic alterations is measured as a screen for potential anti-cancer activity. Selected strains with alterations in DNA damage repair or cell cycle control were exposed to compounds and growth inhibition was measured relative to vehicle treated controls. The strain used in this assay is rad18
SMILES,growth inhibition (at 1.2 µM) [%],growth inhibition (at 3.7 µM) [%],growth inhibition (at 11.0 µM),growth inhibition (at 33.0 µM),growth inhibition (at 100.0 µM)
O=C1OC2C(O1)C1(Cl)C(Cl)=C(Cl)C2(Cl)C1(Cl)Cl (stereo not given),-4,0,-1%,-2%,2%
CC[C@@]1(O)C(=O)OCc2c1cc1n(c2=O)Cc2cc3ccccc3nc2-1,-6,20,89% (active),93% (active),94% (active)
Cc1ccc2nc3sc(=O)sc3nc2c1,29,56,99% (active),98% (active),97% (active)
COC(=O)C1=C(C(=O)OC)SC2(S1)C(C(=O)OC)=C(C(=O)OC)Sc1c2ssc1=O,30,55,91% (active),95% (active),90% (active)
O=[N+]([O-])c1ccc(N2CCC(CCCC3CCN(c4ccc([N+](=O)[O-])cc4[N+](=O)[O-])CC3)CC2)c([N+](=O)[O-])c1,-24,-25,-14%,-5%,4%
O=C(O)C1C2C=CC(C2)C1c1ccccc1 (stereo not given),-1,-3,-2%,10%,60%
CCOC(=O)C1=C(C(=O)OCC)C2(c3ccccc3)N(O1)c1ccccc1C2(C)C (stereo not given),-4,-11,-12%,-4%,68%
c1c(N2CCOCC2)ssc1=[N+]1CCOCC1,-1,-2,-1%,-1%,-2%
